PAFAH1B2 FP inh = inhibitors of human PAFAH1B2. P68402. recombinant PAFAH1B2, FP-rhodamine activity probe, fluorescence polarization. inhibition, % at 3.39 µM. actives 1.2% (n = 340,000);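 active = inhibition above the mean of all tested compounds plus 3 SD, cut at about 24% in these data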;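 also: 0% = enzyme with DMSO and 100% = wells lacking PAFAH1B2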
PP1 inh = PP1-alpha (human) inhibition in PP5 counter-screen; P62136; purified PP1alpha, OMFP fluorescence; inhibition, % at 6.7 µM; actives 0.9% (n = 320,000); AID 2235;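 active = inhibition above the mean inhibition of all tested compounds plus 3 SD, computed separately for each screening campaign, cut at about 15% in these data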
PP5 primary = PP5 (human) phosphatase inhibition. actives 0.18% (n = 320,000). purified PP5c, OMFP substrate fluorescence. inhibition, % at 6.7 µM. AID 1987;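 active = inhibition above the campaign's mean inhibition across all tested compounds plus 3 SD, cut at about 9.5% in these data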;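 also: 0% = DMSO only and 100% = 100 µM cantharidin control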
Target sequence (P53041 whole entry, looked up): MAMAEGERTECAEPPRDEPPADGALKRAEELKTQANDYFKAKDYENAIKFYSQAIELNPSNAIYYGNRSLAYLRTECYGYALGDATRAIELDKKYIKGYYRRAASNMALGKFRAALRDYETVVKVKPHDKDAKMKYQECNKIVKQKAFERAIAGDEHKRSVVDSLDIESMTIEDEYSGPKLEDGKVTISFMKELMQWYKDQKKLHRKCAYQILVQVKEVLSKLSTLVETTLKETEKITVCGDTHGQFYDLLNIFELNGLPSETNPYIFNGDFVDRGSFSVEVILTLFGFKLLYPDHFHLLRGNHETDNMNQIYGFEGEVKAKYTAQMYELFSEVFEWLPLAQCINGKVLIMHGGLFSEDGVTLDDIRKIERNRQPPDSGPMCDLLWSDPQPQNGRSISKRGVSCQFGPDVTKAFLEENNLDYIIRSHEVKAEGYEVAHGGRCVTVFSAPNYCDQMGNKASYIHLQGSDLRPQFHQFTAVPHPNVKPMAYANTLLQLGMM
PAFAH2 inh = inhibitors of human PAFAH2 | Q99487 | recombinant PAFAH2, FP-rhodamine activity probe, fluorescence polarization | inhibition, % at 3.39 µM | actives 0.99% (n = 340,000) | AID 492956;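 active = inhibition above the mean over all tested compounds plus 3 SD, cut at about 30% in these data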;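 also: inhibitors block probe labeling of enzyme so polarization drops; 0% = enzyme with DMSO and 100% = wells lacking PAFAH2 protein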
pPAFAH FP inh = pPAFAH (human) enzyme inhibition; actives 1.5% (n = 330,000); inhibition, % at 3.39 µM; recombinant pPAFAH, FP-rhodamine probe fluorescence polarization;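 active = inhibition above the mean inhibition across the screen plus 3 SD, cut at about 25% in these data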;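 also: inhibitors block binding of the rhodamine activity-based probe so polarization drops; 0% = enzyme with DMSO and 100% = wells lacking pPAFAH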
PAFAH1B3 inh = inhibitors of human PAFAH1B3; inhibition, % at 3.39 µM; recombinant PAFAH1B3, FP-rhodamine probe, fluorescence polarization; actives 0.28% (n = 340,000); Q15102;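 active = inhibition above the screen-wide average of all tested compounds plus 3 SD, cut at about 25% in these data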;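 also: 0% = enzyme with DMSO only and 100% = wells lacking PAFAH1B3 protein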
* = called active by the depositor; / = no result shown. In the library only some 3.4% were active in any assay of this set; here they are far more common.

SMILES | PAFAH1B2 FP inh | PP1 inh | PP5 primary | PAFAH2 inh | pPAFAH FP inh | PAFAH1B3 inh
Cc1ccc(S(=O)(=O)NCC(=O)OCC(=O)NCc2ccc(F)cc2)cc1 | 3 | -4 | -1 | 8 | 8 | 15
CC1(C)Cc2ccccc2C2=C(C(=O)N3CCCCCC3)C(=O)C(=O)N21 | 61* | -2 | -1 | 1 | 1 | 0
O=C(O)c1ccc(CN2C(=O)c3cccc4c([N+](=O)[O-])ccc(c34)C2=O)cc1 | 18 | / | / | 16 | / | 31*
COc1ccc(S(=O)(=O)N2CCC(C(=O)NN3CCCCC3)CC2)cc1OC | 8 | -3 | -1 | 8 | 1 | 11
C#CCOCCOCCOCCNc1nc(N2CCN(C(=O)CCCCCCCCCCNC(=O)[C@H](CCCCN)n3cc(C[C@@H](C)CC)nn3)CC2)nc(N2CCN(C(=O)CCCCCCCCCCNC(=O)[C@H](CCCCN)n3cc(C[C@@H](C)CC)nn3)CC2)n1 | -2 | 55* | 2 | 2 | -5 | -4
CN1CC(=O)N(CC(=O)Nc2cccc3ccccc23)C1=O | 2 | / | / | 0 | 4 | 4
COc1ccc(NC(=O)N(C)C[C@H]2Oc3c(NC(=O)Nc4ccc(C(F)(F)F)cc4)cccc3C(=O)N([C@H](C)CO)C[C@@H]2C)cc1 | 36* | / | / | -3 | 1 | 7
CCOC(=O)c1ccc2c(c1)n(CC)c(/C=C/N(C)c1ccccc1)[n+]2CC | -2 | 0 | 0 | -5 | 2 | 17
O=C(CCn1c(=S)oc2ccccc21)Nc1cc([N+](=O)[O-])ccc1F | 2 | -6 | -1 | 2 | 5 | 8
CC(C1CC2CCC1C2)n1c(-c2ccco2)n[nH]c1=S (configuration not stated) | 27* | 0 | 0 | 10 | 5 | 4
C#CCOCCOCCOCCNc1nc(N2CCN(C(=O)[C@H](Cc3ccc(O)cc3)n3cc([C@@H](N)C(C)CC)nn3)CC2)nc(N2CCN(C(=O)[C@H](Cc3cc4ccccc4[nH]3)n3cc([C@@H](N)C(C)CC)nn3)CC2)n1 (some centres not stated) | 2 | 17* | 1 | 3 | 3 | -5
CCCCCCCCNC(=O)CC(NS(=O)(=O)c1ccc(NC(C)=O)cc1)C(C)C (configuration not stated) | 7 | -3 | 3 | 2 | 32* | 13
Cc1cccc2c(N=NC(=O)c3ccc(NS(=O)(=O)c4cccs4)cc3)c(O)[nH]c12 | 39* | 16* | 2 | 21 | 28* | 24
COC(=O)c1cc(C(=O)c2cccc(Cl)c2Cl)cn1C | 2 | -1 | 3 | 10 | 25* | 5
CCOc1ccc(C2C(C(=O)c3ccc(C)o3)=C(O)C(=O)N2c2nc(C)c(C(=O)OC)s2)cc1 (configuration not stated) | -6 | 17* | 3 | -11 | 3 | 3
CCc1ccc(S(=O)(=O)Nc2cc3c(cc2N2CCOCC2)n(C)c(=O)c(=O)n3C)cc1 | 26* | 2 | 5 | 16 | 4 | 9
O=C(O)c1ccccc1NC(c1ccccc1)c1ccc(Cl)cc1 (configuration not stated) | 41* | 10 | 0 | 3 | 16 | 12
CC(C)CC(OC(=O)c1nsc(Cl)c1Cl)C(=O)NCc1cccs1 (configuration not stated) | 7 | 1 | 3 | 0 | -4 | 3
Cc1ccc(Nc2nnc(SC/C(O)=C(\C#N)c3nc4ccccc4[nH]3)s2)c(C)c1 | 21 | 11 | 1 | -1 | 29* | 8
COc1cc(OC)cc(-n2nnnc2SCC(=O)N2CCCC2)c1 | 5 | 16* | 2 | -8 | 2 | 10
O=[N+]([O-])c1ccc2c(c1)C(N1CCOCC1)/C(=C/COc1ccc(Cl)cc1Cl)O2 (configuration not stated) | 24* | 1 | 2 | 9 | 7 | 0
Nc1nc(Nc2ccccc2Cl)cc(=O)[nH]1 | 5 | 1 | -1 | 5 | 2 | 10
O=C(Oc1oc(-c2ccco2)nc1C=Nc1ccc(Cl)cc1)c1ccco1 | 9 | -2 | 0 | 48* | 26* | 11
CCCn1nc(NS(=O)(=O)c2cccc3nonc23)c2cc3cccc(C)c3nc21 | 10 | 12 | 5 | 13 | 29* | 3
CC(C)C(=O)NC(c1ccco1)c1ccc2cccnc2c1O (configuration not stated) | 11 | 1 | 0 | 1 | 6 | 17
SMILES | PAFAH1B2 FP inh | PP1 inh | PP5 primary | PAFAH2 inh | pPAFAH FP inh | PAFAH1B3 inh
Cc1cc(CNC(=O)COC(=O)Cn2[nH]c(=O)c3ccccc3c2=O)cc(C)c1O | 3 | -4 | 3 | 0 | -5 | 4
O=C(O)CN1C(=O)/C(=C\c2cc([N+](=O)[O-])ccc2OCc2ccccc2Cl)SC1=S | 7 | 9 | -3 | 25 | 45* | 12
CCCOC(=O)c1ccc(NC(=O)c2ccccc2[N+](=O)[O-])cc1 | -3 | -4 | 2 | -1 | 10 | 5
Cc1cccc(N2CCN(C(=O)c3ccc4nc(-c5ccco5)c(-c5ccco5)nc4c3)CC2C)c1 (configuration not stated) | 2 | 9 | 7 | 1 | 26* | 6
CCCCn1c(N)c(N(CC(C)C)C(=O)C2CC(=O)N(Cc3ccccc3)C2)c(=O)[nH]c1=O (configuration not stated) | 2 | -2 | 1 | -5 | 6 | -4
O=C1/C(=C/Nc2ccc3c(c2)OCO3)CCc2ccccc21 | 7 | 0 | 2 | 16 | 17 | 8
N#Cc1cccc(NC(=O)CCc2ccc(S(=O)(=O)N3CCOCC3)cc2)c1 | 4 | / | / | 0 | 2 | 11
N=c1c(S(=O)(=O)c2ccc(Br)cc2)cc2c(=O)n3ccccc3nc2n1Cc1ccco1 | 4 | 8 | 2 | 6 | 27* | 6
COc1ccccc1NC(=O)c1cc2c(CO)cnc(C)c2oc1=Nc1ccc(OC)c(OC)c1 | 0 | 0 | 2 | -4 | 25* | 12
COCCN(C(=O)c1ccc2c(c1)S(=O)(=O)N=C1CCCCCN12)c1c(N)n(CC(C)C)c(=O)[nH]c1=O | 9 | / | / | 0 | / | 12
O=C(CSc1n[nH]c(-c2ccc(S(=O)(=O)N3CCCCC3)cc2)n1)Nc1nccs1 | 39* | 3 | 0 | 6 | 17 | 2
COc1ccc(OCC(=O)Nc2ccc(NC(=O)c3ccccc3Cl)c(OC)c2)cc1 | 2 | -1 | 0 | 7 | 7 | -5
O=C(CNc1ccccc1)N/N=C/c1ccc2c(c1)OCO2 | -3 | -1 | 3 | -5 | 1 | 10
COc1cccc(C(=O)OCC(=O)NC23CC4CC(CC(C4)C2)C3)c1 | 19 | / | / | 82* | 27* | 12
CCC1=NN2C(=N)/C(=C/c3cc(C)n(Cc4ccccc4)c3C)C(=O)N=C2S1 | 15 | 16* | 2 | -6 | 18 | 1
CSc1ccc(CN(C)C(=O)c2ccc(S(=O)(=O)Nc3ccccc3)cc2)cc1 | 4 | 3 | 1 | 3 | 32* | -6
Nc1ccc2c(c1)-c1ccc(F)cc1C2=O | 4 | / | / | 2 | / | 7
COc1cccc2c1[C@@H]1CN(CCCCn3c(=O)[nH]c4c(sc5ncc(-c6ccccc6)nc54)c3=O)C[C@@H]1CO2 | -3 | 17* | -3 | 11 | 11 | 6
CCOc1ccc(S(=O)(=O)n2cc(-c3ccc(F)cc3)c(N)n2)cc1 | 9 | 2 | 4 | 1 | 2 | 11
CC(C)(CO)NC(=O)C12CC3CC(CC(Br)(C3)C1)C2 | 26* | 1 | 4 | 1 | -3 | 0

High-throughput results from PubChem.
